Experimental data from PubChem BioAssay (EPA / NIEHS).
Active and inactive are the calls of the source. Rule for the calls: active = hit-call score of the fitted dose curve at least 0.9, where 1 is the maximum; inactive = score below 0.9.

Tests used:
[1] = read-out: Cytochrome P450 (CYP1A1), CYP1A1 (gene 1543); assay: LTEA_HepaRG_CYP1A1: Life Technologies and Expression Analysis (LTEA) Assay for Cytochrome P450 (CYP1A1) using HepaRG (AID 2283454); conditions: mRNA level, 48 h; actives raise or lower the signal
In short: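 qRT-PCR read-out: CYP1A1 transcript normalized to three housekeeping genes, fitted bidirectionally against 0.5% DMSO vehicle baseline. Human HepaRG cells, 48 h chemical exposure, 8-point half-log series topping at 100 uM.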

[2] = read-out: CFLAR gene, CFLAR (gene 8837); assay: LTEA_HepaRG_CFLAR: Life Technologies and Expression Analysis (LTEA) Assay for CFLAR gene using HepaRG (AID 2283455); conditions: mRNA level, 48 h; actives raise or lower the signal
In short: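 Differentiated HepaRG cells in serum-free induction medium were exposed 48 h in duplicate to eight half-log concentrations up to 100 uM in 0.5% DMSO; mRNA measured by TaqMan qRT-PCR, normalized to ACTB, GAPDH, POLR2A; bidirectional fitting versus DMSO.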

[3] = read-out: Forkhead box O1 (FOXO1), FOXO1 (gene 2308); assay: LTEA_HepaRG_FOXO1: Life Technologies and Expression Analysis (LTEA) Assay for Forkhead box O1 (FOXO1) using HepaRG (AID 2283456); conditions: mRNA level, 48 h; actives raise or lower the signal
In short: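 Differentiated HepaRG cells, in serum-free induction medium with 0.5% DMSO, exposed 48 h in duplicate to 8-point half-log series from 100 uM. FOXO1 mRNA measured by TaqMan qRT-PCR, normalized to ACTB, GAPDH, POLR2A; bidirectional fit versus DMSO.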

[4] = read-out: growth arrest and DNA damage 45 (GADD45A), GADD45A (gene 1647); assay: LTEA_HepaRG_GADD45A: Life Technologies and Expression Analysis (LTEA) Assay for growth arrest and DNA damage 45 (GADD45A) using HepaRG (AID 2283458); conditions: mRNA level, 48 h; actives raise or lower the signal
In short: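 Human HepaRG liver cells are treated in duplicate for 48 h with chemicals in 0.5% DMSO, highest concentration 100 uM. Expression is read by qRT-PCR and analyzed in both directions against vehicle.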

[5] = read-out: Forkhead box O3 (FOXO3), FOXO3 (gene 2309); assay: LTEA_HepaRG_FOXO3: Life Technologies and Expression Analysis (LTEA) Assay for Forkhead box O3 (FOXO3) using HepaRG (AID 2283459); conditions: mRNA level, 48 h; actives raise or lower the signal
In short: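 Differentiated human HepaRG cells, 48 h post-plating, exposed in duplicate for 48 h in serum-free induction medium; 8-point half-log series from 100 uM in 0.5% DMSO. FOXO3 mRNA by TaqMan qRT-PCR, normalized to ACTB/GAPDH/POLR2A; bidirectional fit versus DMSO.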

[6] = read-out: ABC Transporter (ABCB1), ABCB1 (gene 5243); assay: LTEA_HepaRG_ABCB1: Life Technologies and Expression Analysis (LTEA) Assay for ABC Transporter (ABCB1) using HepaRG (AID 2283460); conditions: mRNA level, 48 h; actives raise or lower the signal
In short: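 HepaRG cells exposed in duplicate for 48 h in serum-free induction medium to eight half-log concentrations up to 100 uM in 0.5% DMSO. ABCB1 mRNA quantified by qRT-PCR, normalised to ACTB, GAPDH and POLR2A; fitted bidirectionally versus DMSO.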

[7] = read-out: growth arrest and DNA damage 45 (GADD45B), GADD45B (gene 4616); assay: LTEA_HepaRG_GADD45B: Life Technologies and Expression Analysis (LTEA) Assay for growth arrest and DNA damage 45 (GADD45B) using HepaRG (AID 2283461); conditions: mRNA level, 48 h; actives raise or lower the signal
In short: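 qRT-PCR read-out (Fluidigm TaqMan, housekeeping-normalized) of mRNA change in human HepaRG cells after 48 h chemical exposure; 8-point curve, top 100 uM, half-log steps, 0.5% DMSO vehicle; gain or loss fitted relative to DMSO baseline.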

[8] = read-out: ABC Transporter (ABCB11), ABCB11 (gene 8647); assay: LTEA_HepaRG_ABCB11: Life Technologies and Expression Analysis (LTEA) Assay for ABC Transporter (ABCB11) using HepaRG (AID 2283463); conditions: mRNA level, 48 h; actives raise or lower the signal
In short: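 Differentiated human HepaRG cells in serum-free induction medium, dosed in duplicate for 48 h. Eight-point half-log series from 100 uM in 0.5% DMSO; ABCB11 mRNA by qRT-PCR, normalized to ACTB, GAPDH, POLR2A, fitted bidirectionally versus DMSO.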

[9] = read-out: ABC Transporter (ABCC2), ABCC2 (gene 1244); assay: LTEA_HepaRG_ABCC2: Life Technologies and Expression Analysis (LTEA) Assay for ABC Transporter (ABCC2) using HepaRG (AID 2283464); conditions: mRNA level, 48 h; actives raise or lower the signal
In short: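 qRT-PCR (TaqMan, Fluidigm array) read-out of ABCC2 mRNA, normalized to three housekeeping genes. Differentiated HepaRG cells were treated 48 h in serum-free induction medium with 8-point half-log series from 100 uM in 0.5% DMSO; curves fitted bidirectionally relative to DMSO.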

[10] = read-out: Broad substrate specificity ATP-binding cassette transporter ABCG2 (Homo sapiens) (UniProt Q9UNQ0); assay: LTEA_HepaRG_ABCG2: Life Technologies and Expression Analysis (LTEA) Assay for ABC Transporter (ABCG2) using HepaRG (AID 2283465); conditions: mRNA level, 48 h; actives raise or lower the signal
In short: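 Differentiated HepaRG cells were exposed for 48 h in serum-free induction medium to 8 half-log concentrations, top 100 uM, in 0.5% DMSO. ABCG2 mRNA was measured by qRT-PCR, normalized to ACTB, GAPDH and POLR2A, with bidirectional fitting versus DMSO.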

[11] = read-out: ATP-citrate lyase (ACLY), ACLY (gene 47); assay: LTEA_HepaRG_ACLY: Life Technologies and Expression Analysis (LTEA) Assay for ATP-citrate lyase (ACLY) using HepaRG (AID 2283466); conditions: mRNA level, 48 h; actives raise or lower the signal
In short: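 Differentiated HepaRG cells exposed 48 h in serum-free induction medium to eight half-log concentrations up to 100 uM in 0.5% DMSO, duplicates. Transcript measured by Fluidigm TaqMan qRT-PCR, normalized to ACTB, GAPDH, POLR2A; bidirectional fit versus DMSO.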

[12] = read-out: Peroxisomal acyl-coenzyme A oxidase 1 (ACOX1) gene, ACOX1 (gene 51); assay: LTEA_HepaRG_ACOX1: Life Technologies and Expression Analysis (LTEA) Assay for Peroxisomal acyl-coenzyme A oxidase 1 (ACOX1) gene using HepaRG (AID 2283467); conditions: mRNA level, 48 h; actives raise or lower the signal
In short: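 HepaRG cells, plated 48 h then switched to serum-free induction medium, were exposed in duplicate for 48 h to 8-point half-log concentrations up to 100 uM in 0.5% DMSO. ACOX1 mRNA was measured by qRT-PCR, normalized to ACTB/GAPDH/POLR2A, and fitted bidirectionally versus DMSO.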

[13] = read-out: Alkaline Phosphatase, Placental (ALPP) gene, ALPP (gene 250); assay: LTEA_HepaRG_ALPP: Life Technologies and Expression Analysis (LTEA) Assay for Alkaline Phosphatase, Placental (ALPP) gene using HepaRG (AID 2283468); conditions: mRNA level, 48 h; actives raise or lower the signal
In short: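 qRT-PCR readout of ALPP mRNA (Fluidigm TaqMan), normalized to ACTB/GAPDH/POLR2A, after 48 h chemical exposure of HepaRG cells; 8-point half-log series, top 100 uM, 0.5% DMSO vehicle. Bidirectional curve fit versus DMSO baseline.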

[14] = read-out: Bcl-2 (BAD) gene, BAD (gene 572); assay: LTEA_HepaRG_BAD: Life Technologies and Expression Analysis (LTEA) Assay for Bcl-2 (BAD) gene using HepaRG (AID 2283469); conditions: mRNA level, 48 h; actives raise or lower the signal
In short: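 Differentiated HepaRG cells were exposed in duplicate in 0.5% DMSO for 48 h to eight-point half-log concentrations up to 100 uM. BAD mRNA was measured by Fluidigm TaqMan qRT-PCR, normalized to ACTB, GAPDH and POLR2A, and fitted bidirectionally against DMSO.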

[15] = read-out: Bcl-2 (BAX) gene, BAX (gene 581); assay: LTEA_HepaRG_BAX: Life Technologies and Expression Analysis (LTEA) Assay for Bcl-2 (BAX) gene using HepaRG (AID 2283470); conditions: mRNA level, 48 h; actives raise or lower the signal
In short: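 Concentration-response endpoint fitted in both directions relative to 0.5% DMSO vehicle. Human HepaRG cultures receive test chemicals for 48 h at up to 100 uM; BAX mRNA is quantified by qRT-PCR against housekeeping genes.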

[16] = read-out: adenosine kinase (ADK) gene, ADK (gene 132); assay: LTEA_HepaRG_ADK: Life Technologies and Expression Analysis (LTEA) Assay for adenosine kinase (ADK) gene using HepaRG (AID 2283471); conditions: mRNA level, 48 h; actives raise or lower the signal
In short: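 ADK expression quantified by qRT-PCR, normalised to three housekeeping genes, after 48 h exposure of HepaRG cells to eight concentrations (top 100 uM, half-log steps, duplicate, 0.5% DMSO). Up- or down-regulation fitted relative to vehicle.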

[17] = read-out: Alpha-fetoprotein (AFP) gene, AFP (gene 174); assay: LTEA_HepaRG_AFP: Life Technologies and Expression Analysis (LTEA) Assay for Alpha-fetoprotein (AFP) gene using HepaRG (AID 2283472); conditions: mRNA level, 48 h; actives raise or lower the signal
In short: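 After a 48 h plating period, cells are moved to serum-free induction medium and dosed in duplicate (100 uM maximum, half-log dilutions, 0.5% DMSO) for another 48 h. Total RNA goes to TaqMan qRT-PCR; AFP signal is housekeeping-normalized.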

[18] = read-out: BCL2L11 (gene 10018); assay: LTEA_HepaRG_BCL2L11: Life Technologies and Expression Analysis (LTEA) Assay for Bcl-2 (BCL2L11) gene using HepaRG (AID 2283473); conditions: mRNA level, 48 h; actives raise or lower the signal
In short: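 HepaRG, 48 h exposure, 8-pt half-log series from 100 uM in 0.5% DMSO, duplicates; qRT-PCR (Fluidigm TaqMan) for BCL2L11, housekeeping-normalized; bidirectional curve fit relative to DMSO baseline.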

[19] = read-out: Apolipoprotein A-V (APOA5) gene, APOA5 (gene 116519); assay: LTEA_HepaRG_APOA5: Life Technologies and Expression Analysis (LTEA) Assay for Apolipoprotein A-V (APOA5) gene using HepaRG (AID 2283474); conditions: mRNA level, 48 h; actives raise or lower the signal
In short: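 HepaRG, 48 h chemical exposure in serum-free induction medium, 8-pt half-log series (top 100 uM), 0.5% DMSO vehicle, duplicates. Readout: APOA5 mRNA by qRT-PCR, housekeeping-normalized; bidirectional fit vs DMSO baseline.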

[20] = CEETOX_H295R_TESTO: CeeTox H295R High-throughput Steroidogenesis Assay for Testosterone (TESTO) (AID 2283457); conditions: actives raise or lower the signal
In short: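 Readout: testosterone quantified by HPLC-MS/MS (C18, ESI positive) after MTBE liquid-liquid extraction of culture medium. Cells were H295R, 48 h chemical exposure per OECD 456 with modifications. Gain or loss of signal fitted relative to DMSO.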

Measured: outcome

Sequence of Broad substrate specificity ATP-binding cassette transporter ABCG2 (Homo sapiens) (Q9UNQ0 whole entry, looked up): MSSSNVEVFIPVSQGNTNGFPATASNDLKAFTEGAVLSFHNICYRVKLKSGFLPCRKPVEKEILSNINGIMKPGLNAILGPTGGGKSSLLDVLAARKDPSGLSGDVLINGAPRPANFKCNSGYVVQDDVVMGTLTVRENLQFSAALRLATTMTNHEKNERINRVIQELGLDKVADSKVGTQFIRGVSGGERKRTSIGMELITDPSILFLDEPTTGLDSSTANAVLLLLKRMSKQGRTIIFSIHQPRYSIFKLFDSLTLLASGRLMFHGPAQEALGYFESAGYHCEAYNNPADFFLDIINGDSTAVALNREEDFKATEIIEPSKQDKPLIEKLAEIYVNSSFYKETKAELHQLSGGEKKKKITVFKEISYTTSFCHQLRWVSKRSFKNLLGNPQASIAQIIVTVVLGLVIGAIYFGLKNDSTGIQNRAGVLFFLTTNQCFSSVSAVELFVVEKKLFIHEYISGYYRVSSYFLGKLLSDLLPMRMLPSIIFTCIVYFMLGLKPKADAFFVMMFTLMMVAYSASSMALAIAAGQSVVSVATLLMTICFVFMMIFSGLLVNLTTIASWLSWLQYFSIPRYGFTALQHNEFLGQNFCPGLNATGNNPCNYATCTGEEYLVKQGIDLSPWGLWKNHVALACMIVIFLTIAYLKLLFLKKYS

CCCCC=O
inactive: [1] | [2] | [3] | [4] | [5] | [6] | [7] | [8] | [9] | [10] | [11] | [12] | [13] | [14] | [15] | [16] | [17] | [18] | [19]

O=C(NCc1ncc(C(F)(F)F)cc1Cl)c1c(Cl)cccc1Cl
inactive: [20]

Cc1cccc2c1ccc1ccccc12
inactive: [20]

O=C(c1ccccc1)c1ccccc1
inactive: [2] | [3] | [4] | [5] | [6] | [7] | [8] | [9] | [10] | [11] | [12] | [13] | [14] | [15] | [16] | [17] | [18] | [19]
